Data: PubChem BioAssay (EPA / NIEHS)
Several values for one entry are separate records, joined by “and”; a condition that tells them apart may be missing. Equal entries are not always repeated. Inconclusive results are not listed. Some compounds were tested as several samples or in several runs, with calls that do not always agree. Activity calls are given as the source filed them. The calls were made as follows: active = hit-call score of the fitted dose curve at least 0.9, where 1 is the maximum; inconclusive = response in the unintended direction; inactive = score below 0.9.

These compounds were tested against Nuclear receptor subfamily 1 group I member 2 (Mus musculus) (UniProt O54915) (assay: ATG_mPXR_XSP2: Attagene TRANS-FACTORIAL Multi-Species (XSP1) HepG2 Assay for mouse Pregnane X Receptor (PXR) (AID 2283831)).
Chain of Nuclear receptor subfamily 1 group I member 2 (Mus musculus) (O54915 whole entry, looked up): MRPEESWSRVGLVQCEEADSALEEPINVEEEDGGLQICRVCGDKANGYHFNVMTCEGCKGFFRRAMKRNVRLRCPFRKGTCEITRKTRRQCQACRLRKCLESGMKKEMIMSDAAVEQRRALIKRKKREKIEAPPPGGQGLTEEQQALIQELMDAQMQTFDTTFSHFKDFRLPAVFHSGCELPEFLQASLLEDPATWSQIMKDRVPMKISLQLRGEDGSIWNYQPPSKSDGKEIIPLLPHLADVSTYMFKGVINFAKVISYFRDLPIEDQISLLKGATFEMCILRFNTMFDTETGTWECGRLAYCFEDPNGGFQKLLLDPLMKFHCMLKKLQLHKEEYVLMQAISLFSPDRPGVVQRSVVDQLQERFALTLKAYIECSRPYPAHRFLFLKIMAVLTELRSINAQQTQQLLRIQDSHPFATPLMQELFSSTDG
Description: ATG_XSP2_multi-species_TRANS is a cell-based, multiplexed assay created by modifying the existing Attagene TRANS-FACTORIAL system to include a panel of nuclear receptors from some or all the following species: human (Homo sapiens), mouse (Mus musculus), frog (Xenopus laevis), zebrafish (Danio rerio), chicken (Gallus gallus), and turtle (Chrysemys picta). The ECOTOX-FACTORIAL format uses HepG2, a human liver cell line, with measurements taken at 24 hours after chemical dosing in a 24-well plate. Xsp2 included 3 nM 6-alpha-fluorotestosterone and 1.5 nM norgestrel to stimulate the androgen receptor.ATG_mPXR_XSP2 is one of 29 assay components measured or calculated from the ATG_XSP2_multi-species_TRANS assay. It is designed to make measurements of mRNA induction, a form of inducible reporter, as detected with fluorescence intensity signals by Reverse transcription polymerase chain reaction (RT-PCR) and Capillary electrophoresis technology.The assay endpoint ATG_mPXR_XSP2 was analyzed in the positive analysis fitting direction relative to DMSO as the negative control and baseline of activity. Using a type of inducible reporter, measures of mRNA for gain-of-signal activity can be used to understand the reporter gene at the transcription factor-level as they relate to the gene PXR. Furthermore, this assay endpoint can be referred to as a primary readout, because this assay has produced multiple assay endpoints where this one serves a reporter gene function. To generalize the intended target to other relatable targets, this assay endpoint is annotated to the nuclear receptor intended target family, where the subfamily is non-steroidal.
Human liver HepG2 cells are transiently transfected with multiple reporter transcription units (MRTUs) in 6-well plates using FuGene 6 reagent (Roche; 3 ml FuGene/1 mg DNA). The MRTU constructs are regulated by a cis-regulating element (promoter). […] A major difference between the CIS and TRANS system is that in CIS activities of endogenous TFs are measured, whereas the TRANS assay evaluates changes in activities of exogenous, chimeric NR-Gal4 proteins. […] At the end of 24 hour incubation, total RNA was isolated using TriZol reagent (Invitrogen). The isolated RNA is then reverse-transcribed using oligo(dT) primer and Mo-MLV reverse transcriptase (Invitrogen) with DNAse I (Ambion) treatment for 30 min. The one-tenth of the produced cDNA was amplified by PCR using Taq DNA polymerase (Invitrogen) and two reporter sequence-specific primers. The PCR products were fluorescently labeled by primer extension with 6-arboxyfluorescein (6-FAM) 5'-labeled reporter sequence-specific primer (2 min at 95 C, 20 s at 68 C and 10 min at 72 C) and these products were digested with 5U of HpaI (New England Biolabs) for 2h at 37 C. The fragments were purified using Qiaquick PCR columns (Qiagen), analyzed on an ABI 3130xL genetic analyzer (Applied Biosystems) with peak positions identified by using a set of X-rhodamine (ROX)-labeled MapMarker1000 molecular weight standards (BioVentures). The raw capillary electrophoresis data was processed using Attagraph software (Attagene).

| SMILES | outcome | AC50 |
| --- | --- | --- |
| O=S(=O)(O)C(F)(F)C(F)(F)C(F)(F)C(F)(F)C(F)(F)C(F)(F)C(F)(F)C(F)(F)F | inactive | – |
| Oc1ccc(Cl)cc1Cc1ccccc1 | inactive | – |
| CC(C)(C)C(O)/C(=C\c1ccc(Cl)cc1Cl)n1cncn1 (configuration not stated) | – | 1.24 µM (active) and 1.41 µM (active) |
| CCCN(CCC)c1c([N+](=O)[O-])cc(C(F)(F)F)cc1[N+](=O)[O-] | – | 1.88 µM (active) |
| COP(=S)(OC)Oc1ccc(SC)c(C)c1 | – | 1.94 µM (active) |
| CC1(C)C(C=C(Cl)Cl)C1C(=O)OC(C#N)c1ccc(F)c(Oc2ccccc2)c1 (configuration not stated) | – | 1.97 µM (active) |
| O=S1OCC2C(CO1)C1(Cl)C(Cl)=C(Cl)C2(Cl)C1(Cl)Cl (configuration not stated) | inactive | – |
| CCOCN(C(=O)CCl)c1c(C)cccc1CC | – | 5.1 µM (active) |
| CCCN(CCOc1c(Cl)cc(Cl)cc1Cl)C(=O)n1ccnc1 | – | 0.108 µM (active) |
| COP(=S)(OC)Oc1ccc([N+](=O)[O-])cc1 | inactive | 41.4 µM (active) |
| Oc1cc(Cl)ccc1Oc1ccc(Cl)cc1Cl | – | 11.1 µM (active) |
